A selection: hits, their analogues and other compounds. The true share with any hit is near 6.7%.
Pf Dd2 growth: blocks growth of Plasmodium falciparum Dd2 parasites. P. falciparum Dd2 growth, SYBR Green, 72 h; stronger effect = lower value. activity change, % at 10 µM. actives 2.3% (n = 94,000); in the data active means activity change below about -80%; inconclusive means no clear call, values can overlap the other calls
T cruzi growth-1: inhibitors of T. cruzi proliferation; T. cruzi beta-gal in NIH3T3, GalScreen luminescence, 90 h; inhibition, % at 8.34 µM; actives 5.9% (n = 77,000); AID 624255;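 active means mean inhibition above about 93%, with at least 55% of replicates each passing it, limit read from the data, passing the limit was not always enough; inconclusive means only one of those two conditions holds; inactive means neither condition holds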
C diff growth: C. difficile growth inhibition; Clostridium difficile clinical isolate growth, OD600, 24 h; stronger effect = lower value; growth activity, negative = inhibition, % at 16 µg/mL (by protocol); actives 0.25% (n = 86,000);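 active means mean growth activity at or below -80% and every replicate also at or below -80%; inconclusive means mean at or below -80% but some replicate above -80%; inactive means mean growth activity above -80%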;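 further: 0% = DMSO wells and -100% = levofloxacin 16 µg/mL wells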
T cruzi growth-2: inhibitors of T. cruzi proliferation; actives 72% (n = 5,600); shares compounds with T cruzi growth-1; inhibition, % at 8.35 µM; T. cruzi beta-gal in NIH3T3, GalScreen luminescence, 90 h;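 active means mean replicate inhibition above about 95% and at least 55% of replicates individually reaching it, limit read from the data; inconclusive means only one of the two criteria is met; inactive means neither criterion is met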
T cruzi growth-3: Trypanosoma cruzi proliferation inhibition; shares compounds with T cruzi growth-1; T. cruzi beta-gal in NIH3T3, GalScreen luminescence, 90 h; inhibition, % at 2.09 µM; actives 21% (n = 5,600); AID 651740;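 active means mean inhibition above about 95%, with at least 55% of replicates also reaching it, limit read from the data; inconclusive means meets just one of the two conditions; inactive means meets neither condition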;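 further: plate controls were neutral control median for no effect and positive control median for full effect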
3T3 cytotox: cytotoxicity in mouse NIH/3T3 fibroblasts; actives 14% (n = 5,600); AID 651742; NIH/3T3 viability, CellTiter-Glo ATP luminescence, 90 h; cytotoxicity (signal decrease), % at 8.35 µM; shares compounds with T cruzi growth-1;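 active means mean signal decrease across replicates above about 35% based on untreated-well scatter, with enough replicates individually passing, limit read from the data; inconclusive means no rule stated though some were filed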;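 further: 0% = median of neutral control wells and 100% = median of positive control wells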
NIH3T3 tox 2: cytotoxicity in mouse NIH/3T3 fibroblasts; shares compounds with T cruzi growth-1; NIH/3T3 viability, CellTiter-Glo ATP luminescence, 90 h; inhibition, % at 24.9 µM; actives 56% (n = 5,600);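 active means mean loss of cell viability signal at or above a set limit, and enough replicates individually reaching it; inconclusive means meets only the mean limit or only the replicate share; inactive means meets neither condition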;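 further: 0% = median of neutral control wells and 100% = median of positive control wells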
An asterisk follows results filed as active; ? = inconclusive; / = not tested or not shown.

SMILES | Pf Dd2 growth | T cruzi growth-1 | C diff growth | T cruzi growth-2 | T cruzi growth-3 | 3T3 cytotox | NIH3T3 tox 2
CC(C)CC#Cc1ccc2c(c1)O[C@@H](CN(C)S(=O)(=O)c1ccc(F)cc1)[C@H](C)CN([C@H](C)CO)S2(=O)=O | -66.7 | / | 4.5 | / | / | / | /
COC(=O)C[C@H]1CC[C@@H]2[C@H](COc3ccc(NC(=O)c4cc(F)cc(F)c4)cc3C(=O)N2C)O1 | -16.6 | -13.9 | -2.4 | / | / | / | /
CN(C)CCCNC(=O)C[C@@H]1CC[C@H]2[C@H](COc3ccc(NC(=O)c4ccccc4F)cc3C(=O)N2C)O1 | 36.4 | 26.1 | -3.4 | / | / | / | /
CCC(=O)N1[C@@H]2c3ccc(-c4cccc(F)c4)c(=O)n3C[C@@H]2[C@@H](CO)[C@@H]1C(=O)N1CCCCC1 | 16.5 | / | -2.6 | / | / | / | /
O=S(=O)(c1ccccc1F)N1C[C@@H]2N[C@H](C1)C2c1ccc(/C=C/c2ccccc2)cc1 (stereo partly drawn) | -78.2 | / | 9.7 | / | / | / | /
COc1ccccc1S(=O)(=O)N(C)C[C@@H]1Oc2cc(/C=C/c3ccccc3)ccc2S(=O)(=O)N([C@H](C)CO)C[C@@H]1C | ? | 127.9* | 11.7 | 100.1* | 103.4* | -4.1 | 28.8*
Cc1noc(C)c1S(=O)(=O)Nc1ccc2c(c1)C(=O)N([C@@H](C)CO)C[C@H](C)[C@H](CN(C)S(=O)(=O)c1ccc(Cl)cc1)O2 | -7.3 | -20.7 | -4.5 | / | / | / | /
O=C(O)C[C@H]1C[C@H]2c3cc(NC(=O)NC4CCCCC4)ccc3O[C@H]2[C@@H](CO)O1 | 6.4 | -30.4 | 0.8 | / | / | / | /
CCN1[C@@H]2c3ccc(-c4ccc(F)cc4)c(=O)n3C[C@@H]2[C@@H](CO)[C@@H]1C(=O)Nc1ccccc1 | -58.5 | / | 1.3 | / | / | / | /
CN(C)c1ccc2c(c1)[C@H]1C[C@H](CC(=O)N3CCc4ccccc4C3)O[C@@H](CO)[C@H]1O2 | -58.3 | 85.5 | -0.7 | / | / | / | /
Cc1ccc(S(=O)(=O)N[C@H]2C=C[C@@H](CC(=O)N3CCc4ccccc4C3)O[C@H]2CO)cc1 | -17.2 | -39.6 | -0.3 | / | / | / | /
C[C@H](CO)N1C[C@H](C)[C@H](CN(C)C(=O)C2CCC2)Oc2cc(Br)ccc2S1(=O)=O | 28.3 | -46.8 | / | / | / | / | /
C[C@H](CO)N1C[C@H](C)[C@@H](CN(C)C(=O)C2CC2)Oc2cc(C#Cc3ccncc3)ccc2S1(=O)=O | -32.9 | 123.4* | / | -15.4 | 16.6 | -10.0 | 61.6*
CCCC#Cc1ccc2c(c1)O[C@@H](CN(C)S(=O)(=O)c1cccc(F)c1)[C@@H](C)CN([C@H](C)CO)S2(=O)=O | -56.2 | 124.5* | 23.0 | 103.6* | 85.0 | 17.4 | 19.1
O=C(C[C@H]1CC[C@@H]2[C@H](COC[C@H](O)CN2C(=O)c2cnccn2)O1)NCc1ccccc1 | 12.0 | -31.7 | / | / | / | / | /
COc1ccc2c3c(n(C)c2c1)[C@@H](CO)NCC31CCN(Cc2ccc(F)cc2)CC1 | 13.3 | / | / | / | / | / | /
CCCC#Cc1ccc([C@@H]2[C@H]3CN(S(=O)(=O)Cc4ccccc4)CC(=O)N3[C@H]2CO)cc1 | -30.5 | / | 11.5 | / | / | / | /
Cc1noc(C)c1NC(=O)Nc1ccc2c(c1)C(=O)N([C@H](C)CO)C[C@@H](C)[C@@H](CN(C)Cc1ccncc1)O2 | 31.8 | / | 0.2 | / | / | / | /
C[C@H](CO)N1C[C@H](C)[C@H](CN(C)Cc2ccncc2)Oc2cc(-c3ccccc3F)ccc2S1(=O)=O | 8.8 | 106.0* | 2.3 | 93.0 | 90.9 | 59.1* | 76.4*
COc1ccc(S(=O)(=O)N(C)C[C@H]2OCCCC[C@H](C)Oc3ccc(NS(=O)(=O)c4ccc(F)cc4)cc3C(=O)N([C@@H](C)CO)C[C@H]2C)cc1 | -79.8 | 73.5 | -1.8 | / | / | / | /
O=C(C[C@H]1CC[C@@H]2[C@H](COC[C@@H](O)CN2C(=O)Nc2ccc(C(F)(F)F)cc2)O1)NCC1CCCCC1 | 0.7 | / | 60.2 | / | / | / | /
COc1ccc(S(=O)(=O)N(C)C[C@H]2Oc3cc(C#CC4CC4)ccc3S(=O)(=O)N([C@H](C)CO)C[C@H]2C)cc1 | -60.7 | 106.5* | -0.6 | 107.6* | 92.5 | 23.5 | 58.9*
C[C@@H]1CCCCO[C@@H](CN(C)Cc2ccccc2)[C@H](C)CN([C@@H](C)CO)C(=O)c2cc(NC(=O)c3ccncc3)ccc2O1 | 4.3 | 69.7 | -3.6 | / | / | / | /
C[C@H](CO)N1C[C@H](C)[C@@H](CN(C)C(=O)Nc2cccc3ccccc23)OCCCC[C@H](C)Oc2ccc(NC(=O)C3CCCCC3)cc2C1=O | -75.3 | 64.1 | -14.5 | / | / | / | /
CCCNC(=O)N1CC2(CN(C(=O)C3CCCCC3)C2)c2c([nH]c3cc(OC)ccc23)[C@H]1CO | -13.2 | / | -8.6 | / | / | / | /
SMILES | Pf Dd2 growth | T cruzi growth-1 | C diff growth | T cruzi growth-2 | T cruzi growth-3 | 3T3 cytotox | NIH3T3 tox 2
Cc1ccc(S(=O)(=O)Nc2cccc3c2O[C@@H](CN(C)C(=O)Nc2ccccc2)[C@@H](C)CN([C@@H](C)CO)C3=O)cc1 | -1.0 | 87.6 | -4.9 | / | / | / | /
C[C@@H]1CN([C@H](C)CO)S(=O)(=O)c2ccc(C3=CCCCC3)cc2O[C@H]1CN(C)S(=O)(=O)c1ccc(F)cc1 | -57.0 | 122.2* | 14.8 | 102.7* | 81.8 | 42.1* | 87.8*
COc1ccccc1CN1CC[C@@H]2[C@H](CO)Nc3ccc(-c4cccc(F)c4)cc3[C@@H]21 | -63.8 | 37.7 | -2.9 | / | / | / | /
C/C=C/c1ccc([C@H]2[C@@H](CO)N(C(=O)CC)[C@H]2CN(C)Cc2cncnc2)cc1 | -14.1 | / | 11.0 | / | / | / | /
O=C(Nc1cc(F)ccc1F)N1CCCCN2[C@H](CO)[C@H](c3ccc(-c4cccnc4)cc3)[C@H]2C1 | -44.8 | 103.8* | 1.0 | 100.6* | 59.5 | -25.4 | ?
C[C@@H]1CCCCO[C@@H](CN(C)C(=O)Nc2ccc(C(F)(F)F)cc2)[C@H](C)CN([C@@H](C)CO)C(=O)c2cc(NC(=O)Nc3ccccc3)ccc2O1 | -28.4 | / | -7.3 | / | / | / | /
CC(C)NC(=O)N1CCCCN2[C@H](CO)[C@H](c3ccc(C#Cc4ccccc4)cc3)[C@@H]2C1 | -65.8 | 114.7* | -7.6 | 108.9* | 56.5 | 41.5* | 62.2*
CC(C)C#Cc1ccc2c(c1)O[C@@H](CN(C)C(=O)c1cccc(F)c1)[C@H](C)CN([C@@H](C)CO)S2(=O)=O | -63.8 | 107.3* | 12.6 | 109.6* | 26.7 | 27.1 | 60.1*
CN1c2ccc(-c3ccc(F)cc3)cc2[C@@H]2[C@@H](CCN2C(=O)Cc2ccccn2)[C@@H]1CO | -29.2 | 56.3 | -12.8 | / | / | / | /
Cc1cc(C(=O)Nc2cccc3c2O[C@@H](CN(C)Cc2ccc(C(=O)Nc4ccccc4N)cc2)[C@@H](C)CN([C@@H](C)CO)C3=O)n(C)n1 | -78.0 | 101.1* | -5.3 | 101.7* | 74.0 | -3.7 | 28.3
CCCN(C)C[C@H]1Oc2cc(-c3ccccc3F)ccc2S(=O)(=O)N([C@H](C)CO)C[C@H]1C | -48.7 | 57.8 | 4.0 | / | / | / | /
COc1cccc(C(=O)Nc2ccc3c(c2)OC[C@H](C)N(CCc2ccccc2)C[C@H](C)[C@H](OC)CN(C)C3=O)c1 | -61.4 | 35.8 | / | / | / | / | /
O=C(CC1CC1)Nc1ccc2c(c1)[C@H]1C[C@H](CC(=O)N3CCCCC3)O[C@@H](CO)[C@H]1O2 | 15.4 | 57.9 | 0.4 | / | / | / | /
